# About 83,000 compounds went through this panel and 20% of them were active in at least one assay; those are over-represented in the sample as a whole.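 Assay: single dose, 48 h. Readout: percent growth (0 = no net growth; negative = cell death). Active: <10.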 Calls of active or inactive are those of the source.
# Tested on: MDA-MB-468 breast
# Experiment: NCI-60 one-dose screen, 48 h (100 = growth as untreated, 0 = no growth, -100 = all killed)
# Conditions: 10 µM unless noted
row,Structure (SMILES),growth
1,O=C1CC(=O)N(c2ccccc2)O1,105% (inactive)
2,CC(=O)c1ccc(Br)c([N+](=O)[O-])c1,112% (inactive)
3,O=C(Nc1ccc(-n2ccc3c(NC(=O)c4ccccc4)nccc32)cc1)Nc1cccc(C(F)(F)F)c1,15.5% (inactive)
4,COc1ccc(-c2cn3c(-c4ccc(OC)cc4)cnc3c(Oc3ccc4c(C)cc(=O)oc4c3)n2)cc1,43.9% (inactive)
5,N#CC1=C(N)Oc2c(c(N)nn2-c2ccccc2)C1c1ccc(Cl)cc1Cl (configuration not stated),129% (inactive)
6,O=C1NCC(=O)N(Cc2ccco2)[C@H]1Cc1ccccc1,114% (inactive)
7,N#Cc1c(NC(=O)c2ccccc2)sc2c1CCC(=O)C2,-9.47% (active)
8,COc1cccc(C2=NN3C(C2)c2cc(Br)cc(OC)c2OC32CCN(Cc3ccccc3)CC2)c1 (configuration not stated),96.4% (inactive)
9,COc1cc2nc(Cl)nc(Nc3cccc(C(=O)/C=C/c4ccc(Br)cc4)c3)c2cc1OC,85.7% (inactive)
10,COc1ccc(Cn2cc(Cn3c(=O)c(-c4nc5ccccc5[nH]4)cc4ccccc43)nn2)c(OC)c1OC,13.6% (inactive)
11,O=S(=O)(Nc1ccccc1Cl)c1ccc(-c2cnc(C3CC3)o2)cc1,6.43% (active)
12,NNC(=O)CSc1nc2scc(-c3ccccc3)c2c(=O)n1-c1ccccc1,102% (inactive)
13,CCN1CCN(c2nc(NCCCNc3ccnc4cc(Cl)ccc34)c3ccccc3n2)CC1,29.1% (inactive)
14,[N-]=[N+]=NCc1ncc(-c2ccc(C(F)(F)F)cc2)c(NC2CCCCCC2)n1,103% [50 µM] (inactive)
15,C#CCSc1nnnn1-c1ccccc1,22.3% (inactive)
16,C=CC(=O)Nc1cc(Nc2nccc(-c3cn(C)c4ccccc34)n2)c(OC)cc1N(C)CCN(C)C,-74.1% (active)
17,Cc1ccc(C(=O)N/N=C/c2cccc(Oc3ccccc3)c2)cn1,58.6% (inactive)
18,CN(Cc1ccc(C(F)(F)F)cc1)CC(O)C(=O)Nc1ccc(Cl)cc1 (configuration not stated),-30.5% (active)
19,O=C1C=CC2(O)OC/C(=C\c3ccccc3)C(O)=C2C1=O (configuration not stated),10.3% (inactive)

row,Structure (SMILES),growth
1,CSc1ccc(N(C)c2nc(C)nc3c2CCC3)cc1,46.8% (inactive)
2,C[C@@H]1CC2C3CCC4=CC(=O)C=C[C@]4(C)[C@@]3(Cl)[C@@H](O)C[C@]2(C)[C@@]1(OC(=O)c1ccco1)C(=O)CCl (some centres not stated),104% (inactive)
3,C=C1C(=O)O[C@H]2[C@H]1CC/C(COC(=O)/C=C\C(=O)NCc1ccc(Cn3c(=O)sn(CCCl)c3=O)cc1)=C\CC[C@@]1(C)O[C@@H]21,43% (inactive)
4,COc1cc2c(cc1NC(=O)C(Cl)Cl)-c1ccc(NC(=O)C(Cl)Cl)cc1C2,-58.3% (active)
5,CC(=O)OC[C@]12CC[C@@H](/C(C)=N/O)[C@@H]1[C@H]1CC[C@@H]3[C@@]4(C)CCCNC(C)(C)[C@@H]4CC[C@@]3(C)[C@]1(C)CC2,54.1% (inactive)
6,Cn1cccc1C(=O)C1C(c2cccc([N+](=O)[O-])c2)C2C3CCCCC3CN2C12C(=O)Nc1ccc(Cl)cc12 (configuration not stated),32% (inactive)
7,Nc1ncnc2c1N=C(c1ccc3c(c1)OCO3)CC(c1cccc(Nc3ccnc4cc(C(F)(F)F)ccc34)c1)N2 (configuration not stated),86.6% (inactive)
8,CC(=O)NCCSC(=O)C(=O)SCCNC(C)=O,103% (inactive)
9,CN1CCN(CCCOc2cccc3nc(Nc4ccc(Cl)c(F)c4)ccc23)CC1,33.2% (inactive)
10,O=C1NC(=O)c2ncccc21,93.8% (inactive)
11,C=C1C(=O)O[C@H]2[C@H]1CC/C(COC(=O)CSCCSCC(=O)OC/C1=C/CC[C@@]3(C)O[C@H]3[C@H]3OC(=O)C(=C)[C@@H]3CC1)=C\CC[C@@]1(C)O[C@@H]21,-44.7% (active)
12,Nc1nccc2c1ccn2-c1ccc(NC(=O)c2ccc(N3CCOCC3)c(C(F)(F)F)c2)cc1,27.6% (inactive)
13,O=c1c2cc(F)cc(Cl)c2sc2c(NCCCNCCO)nc3ccccc3c12,78.2% (inactive)
14,CCN(CC)CCCN1C(=O)c2c(c(C)c3c(oc4cc(OC)ccc43)c2C)C1=O,116% (inactive)
15,CC(=O)c1c[nH]c2ccccc12,104% (inactive)
16,O=C(O)C(=Cc1c2ccccc2cc2ccccc12)C(=O)O,116% (inactive)
17,Cc1nc2sc(C(=O)Nc3ccc(Cl)cc3)c(N)c2cc1C(O)c1ccccc1 (configuration not stated),-0.107% (active)
18,COc1cc(OC)cc(-c2ccc(-c3ccc(C(=N)N)cc3)s2)c1,-81.3% (active)
